In PubChem BioAssay (Tox21):
Inconclusive results are not listed. Where a call stands in place of a potency, no number is given. The source made the active and inactive calls. Calls follow the shape of the dose curve; as a rule, active = well fitted cell-killing curve with a large enough effect in the repeat runs; inconclusive = weak or mixed curves; inactive = flat fitted curve, though single readings scatter.

Assay: qHTS RealTime-Glo MT Cell Viability Assay in HepG2 cells - 32 hour (AID 1224877); also: nearly all actives have a fitted effect of over 55% in size
Details: RealTime-Glo luminescence; series mostly up to 76.8 µM
Excerpt: U.S. Tox21 Program National Center for Advancing Translational Sciences [NCATS] NIH Chemical Genomics Center [NCGC] U.S. Environmental Protection Agency [EPA] National Institutes of Environmental Health Sciences [NIEHS] National Toxicology Program [NTP] U.S. Food and Drug Administration [FDA] Tox21 Assay Overview: Measure of cell viability is critical in the cell-base assay. Analysis of cell viability is necessary for the characterization of cell responses to cytotoxic drugs and environmental stress. A RealTime-Glo MT Cell Viability Assay to monitor cell viability in real time of continues cell culture during 40 hours of compound treatment was used to screen Tox21 10K library compounds in HepG2 cells. The RealTime-Glo MT Cell Viability Assay is a nonlytic, homogeneous, bioluminescent method to measure cell viability in real time using a simple, plate-based method. The assay involves adding NanoLuc luciferase and a cell-permeant prosubstrate to cells in culture. Viable cells reduce the proprietary prosubstrate to generate a substrate for NanoLuc luciferase. This substrate diffuses from cells into the surrounding culture medium, where it is rapidly used by the NanoLuc Enzyme to produce a luminescent signal. The signal correlates with the number of viable cells, making the assay well suited for cytotoxicity studies.
Tox21 Assay Protocol Summary: The mixture of HepG2 cell suspension and reagents were dispensed at 600cells/6 ul/well in 1536-well tissue culture treated black solid bottom plates using a Multidrop dispenser. After the assay plates were incubated at a 37 C/5% CO2 incubator for 5 hours, 23 nL of compounds dissolved in DMSO, positive and negative controls was transferred to the assay plate by a pintool work station. The plates were incubated at 37 C for 40 hours. The luminescence intensity were measured at 0h, 8h, 16h, 24h, 32h and 40h time points using ViewLux plate reader during compound treatment.

SMILES | Potency | activity change, negative = cytotoxic
CC(C)(C)OC(=O)c1ncn2c1[C@@H]1CCCN1C(=O)c1c(Br)cccc1-2 | inactive | –
O=C1OC(c2ccc(O)c(S(=O)(=O)O)c2)(c2ccc(O)c(S(=O)(=O)O)c2)c2c(Br)c(Br)c(Br)c(Br)c21 | inactive | –
N#CCNCC#N | inactive | –
CC(C)(C)NCC(O)c1cc(Cl)c(N)c(Cl)c1 (stereo not given) | inactive | –
CCCCC(=O)Cl | inactive | –
CC(C)CP(=S)(S)CC(C)C | inactive | –
CC1(C)CON(Cc2ccccc2Cl)C1=O | inactive | –
CCN(CC)CCOC(=O)C(C)(c1ccccc1)c1ccccc1 | inactive | –
O=[N+]([O-])c1cc(Cl)c(Cl)c(Cl)c1 | inactive | –
N#CC(Cl)(Cl)Cl | inactive | –
Fc1cc(Br)ccc1CBr | inactive | –
CCCCN(CCCCO)N=O | inactive | –
COc1cc(OC)nc(Sc2cccc(Cl)c2C(=O)O)n1 | inactive | –
CNC(=O)Oc1cccc(C(C)C)c1 | inactive | –
O=CNC(N1CCN(C(NC=O)C(Cl)(Cl)Cl)CC1)C(Cl)(Cl)Cl (stereo not given) | inactive | –
CC(COc1ccc(Oc2ccccc2)cc1)Oc1ccccn1 (stereo not given) | inactive | –
CNC(=O)Oc1ccccc1C1OCCO1 | inactive | –
ClCCCN1CCN(c2cccc(Cl)c2)CC1 | inactive | –
CC1CN1P(=O)(N1CC1C)N1CC1C (stereo not given) | inactive | –
COc1cc(OC)nc(NC(=O)NS(=O)(=O)c2ncccc2OCC(F)(F)F)n1 | inactive | –

SMILES | Potency | activity change, negative = cytotoxic
CN(C)CCc1ccc(O)cc1 | inactive | –
CCC/C(=N\OCC)C1=C(O)CC(CC(C)SCC)CC1=O (stereo not given) | inactive | –
O=C1CN2CCOC2(c2ccccc2Cl)c2cc(Cl)ccc2N1 (stereo not given) | inactive | –
CCOP(=S)(OCC)Oc1cc(-c2ccccc2)on1 | inactive | –
N#CCCC#N | inactive | –
CCC1(c2ccccc2)C(=O)N=C(O)NC1=O (stereo not given) | inactive | –
CC1=C(C(=O)O)N2C(=O)[C@@H](N)[C@H]2SC1 | – | 1.22% [at 15.8 µM] (inactive)
C[C@@H]1CN(C2CCC(C#N)(c3ccc(F)cc3)CC2)CC[C@]1(C(=O)O)c1ccccc1 (stereo not given in full) | inactive | –
Nc1cc(Cl)ccc1O | inactive | –
CCOC(=O)NC(=S)Nc1ccccc1NC(=S)NC(=O)OCC | inactive | –
CCSC(=O)N(CC)C1CCCCC1 | inactive | –
CC(C)CC#N | inactive | –
N#CCBr | inactive | –
CCCCc1c(C)nc(NCC)[nH]c1=O | inactive | –
CN1C(=S)CN=C(c2ccccc2)c2cc(Cl)ccc21 | inactive | –
ClC(Cl)Br | inactive | –
CCC#N | inactive | –
O=C(Oc1ccc(Br)cc1)N1CCN2CCC1CC2 | inactive | –
OC(c1ccc(F)cc1)(c1cncnc1)c1ccccc1Cl (stereo not given) | inactive | –
Nc1n[nH]c(N)n1 | inactive | –
